{"source": "PubChem BioAssay (NCI)", "note": "Compounds without any hit were thinned out: in the full panel of roughly 83,000, 20% have a hit.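 Plates (96-well) were seeded with cells, treated with compound at one concentration, and incubated for 48 hours before percent growth was determined.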 A number with no mark means an inactive call. Active and inactive are the calls of the source. The calls were made as follows: active = growth percent below 10; inactive = the rest.", "data": [{"test_system": "SF-268 CNS", "test": "NCI-60 one-dose screen, 48 h (100 = growth as untreated, 0 = no growth, -100 = all killed)", "conditions": "10 µM unless noted", "values": [{"compound": "S=c1[nH]nc2sc3ccccc3n12", "growth": "110%"}, {"compound": "Clc1ccc2nc(Cl)c3ccccc3c2c1", "growth": "76.3%"}, {"compound": "CCOC(Cc1c(N)[nH]c(=S)[nH]c1=O)OCC", "growth": "111%"}, {"compound": "COc1ccc(-c2nnc(COc3ccc(NC(=O)Nc4cc(C(F)(F)F)cc(C(F)(F)F)c4)cc3F)o2)cc1", "growth": "18.8%"}, {"compound": "Clc1cccc(Cc2cn3cc(-c4ccccc4)nc3s2)c1", "growth": "64.9%"}, {"compound": "ClC1=C(Cl)C(Cl)=C(Cl)C1=C/C=C/c1ccccc1", "growth": "-48.7% (active)"}, {"compound": "O=[N+]([O-])c1cnc(Sc2ccncn2)c([N+](=O)[O-])c1", "growth": "101%"}, {"compound": "O=C(N1CCC(CN=c2cc3n(-c4ccc(Cl)cc4)c4ccccc4nc-3cc2Nc2ccc(Cl)cc2)CC1)N1CC1", "growth": "-63.6% (active)"}, {"compound": "COc1cc(/C=C2\\CCC/C(=C\\c3ccc(OCC4CO4)c(OC)c3)C2=O)ccc1OCC1CO1", "note": "(centres undefined)", "growth": "1.73% (active)"}, {"compound": "COc1ccc(-n2nnc(C(=O)O)c2-c2cc(OC)c(OC)c(OC)c2)cc1", "growth": "115%"}, {"compound": "Nc1nc(N)c([N+](=O)[O-])c(=O)[nH]1", "growth": "115%"}, {"compound": "Oc1[nH]c2ccccc2c1/C=c1/ccc2c(c1)N=C(c1cc(F)cc(F)c1)N=2", "growth": "80.8%"}, {"compound": "O=c1ccn(C2CCCO2)c(=O)[nH]1", "note": "(centres undefined)", "growth": "104%"}, {"compound": "COc1ccc2nc3cc(Cl)ccc3c(Nc3cc(C(C)C)c(O)cc3C)c2c1", "growth": "64%"}, {"compound": "COc1ccc(-c2cnnn2-c2cc(OC)c3c(c2)OCO3)cc1", "growth": "29.9%"}, {"compound": "CC1=CC(=O)C(C(C)=Nc2ccccc2Cl)C(=O)O1", "note": "(centres undefined)", "growth": "101%"}, {"compound": "O=[P@@]1(c2ccccc2)O[C@H](COCc2ccccc2)[C@@H](OCc2ccccc2)[C@H](OCc2ccccc2)[C@H]1NCc1ccccc1", "growth": "32.2%"}, {"compound": "COc1ccc(-c2noc(N)c2-c2cc(OC)c3c(c2)OCO3)cc1", "growth": "35.6%"}, {"compound": "CN(C)c1nc(-c2ccco2)n2nc(-c3ccco3)cc2n1", "growth": "118%"}, {"compound": "COc1cccc(C2C(C#N)=C(N)Oc3cc(OC)ccc32)c1", "note": "(centres undefined)", "growth": "18.3%"}, {"compound": "c1cnc2ccc3ncccc3c2c1", "growth": "107%"}, {"compound": "O=C(c1ccccc1)c1ccco1", "growth": "98.5%"}, {"compound": "CCOC(=O)C1=NN(c2ccc(Cl)cc2)C2C3N(c4ccc(Cl)cc4)N=C(C(=O)OCC)N3c3ccccc3N12", "note": "(centres undefined)", "growth": "102%"}, {"compound": "Cc1cc(NC(=O)c2ccc(N)cc2)ccc1N=Nc1ccc2c(O)c(N=Nc3ccc(Cl)c(S(=O)(=O)O)c3)c(S(=O)(=O)O)cc2c1", "growth": "89.9%"}, {"compound": "O=C(Nc1cccc(C(F)(F)F)c1)Nc1ccc(OCc2nnc(-c3ccc(Cl)cc3)o2)c(F)c1", "growth": "83.3%"}, {"compound": "CCN1C(=O)c2ccc3c4c(ccc(c24)C1=O)C(=O)N(CCCNCc1ccccc1OC)C3=O", "growth": "-15.5% (active)"}, {"compound": "C=C1c2c(C)nn(-c3ccc(C#CCOC4OC(CO)C(O)C(O)C4O)cc3)c2N(C)C23C[C@H]1C1(C)c4c(C)nn(-c5ccc(C#CCOC6OC(CO)C(O)C(O)C6O)cc5)c4N(C)C(C)(C[C@H]12)C3", "note": "(some centres undefined)", "growth": "7.57% (active)"}, {"compound": "O=C(Nc1ccc(OCc2nnc(-c3ccccc3)o2)c(F)c1)Nc1ccc(Cl)c(C(F)(F)F)c1", "growth": "36.2%"}, {"compound": "O=C(/C=C/c1ccccc1Cl)c1ccc(O)cc1", "growth": "53.7%"}, {"compound": "O=C(Nc1ccncc1)C(=O)c1cn(S(=O)(=O)c2cccc(F)c2)c2ccccc12", "growth": "75.9%"}, {"compound": "COc1cc(/C=C/C(=O)c2ccc(F)cc2)ccc1OCCCCCOc1cc2c(cc1OC)C(=O)N1CCCC1C=N2", "note": "(centres undefined)", "growth": "-29.9% (active)"}, {"compound": "O=C(/C=C/c1ccc(O)c(O)c1)N1CCN(c2ccc(Cl)cc2)CC1", "growth": "57%"}, {"compound": "O=C(OCCBr)c1ccc(Cl)c([N+](=O)[O-])c1", "growth": "100%"}, {"compound": "Cc1cc(C(=O)O)c(C)cc1C(=O)O", "growth": "115%"}, {"compound": "O=C1/C(=N/O)CCc2ccccc21", "growth": "91%"}]}, {"test_system": "SF-295 CNS", "test": "NCI-60 one-dose screen, 48 h (100 = growth as untreated, 0 = no growth, -100 = all killed)", "conditions": "10 µM unless noted", "values": [{"compound": "Fc1ccc(-c2nnc(-c3c(-c4ccc(F)cc4)nc4ncccn34)o2)cc1", "growth": "93%"}, {"compound": "ClC1=C(Cl)C(Cl)=C(Cl)C1=C/C=C/c1ccccc1", "growth": "-2.39% (active)"}, {"compound": "COc1ccc2nc3cc(Cl)ccc3c(Nc3cc(C(C)C)c(O)cc3C)c2c1", "growth": "5.22% (active)"}, {"compound": "CC1=CC(=O)C(C(C)=Nc2ccccc2Cl)C(=O)O1", "note": "(centres undefined)", "growth": "121%"}, {"compound": "c1cnc2ccc3ncccc3c2c1", "growth": "113%"}, {"compound": "CCN1C(=O)c2ccc3c4c(ccc(c24)C1=O)C(=O)N(CCCNCc1ccccc1OC)C3=O", "growth": "-69.8% (active)"}, {"compound": "O=C(/C=C/c1ccccc1Cl)c1ccc(O)cc1", "growth": "47.4%"}, {"compound": "COc1cc(/C=C/C(=O)c2ccc(F)cc2)ccc1OCCCCCOc1cc2c(cc1OC)C(=O)N1CCCC1C=N2", "note": "(centres undefined)", "growth": "72.2%"}, {"compound": "COc1ccc2c(c1)/C(=C\\c1c[nH]c3ccc(F)cc13)C(=O)N2", "growth": "100%"}]}]}
